In PubChem BioAssay (EPA / NIEHS):
Inconclusive results are not listed. Active and inactive are the calls of the source. The calls were made as follows, unless noted: active = hit-call score of the fitted dose curve at least 0.9, where 1 is the maximum; inconclusive = response in the unintended direction; inactive = score below 0.9.

Key:
[1] = molecular target: Estrogen receptor beta (Homo sapiens) (UniProt Q92731); assay: OT_ER_ERbERb_1440: Odyssey Thera (OT) 24-hour HEK293T Protein-Complementation Assay for Estrogen Receptor-beta/-beta Homodimer (AID 2283380);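 also: scored as signal increase over DMSO baseline for both agonists and antagonists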
In short: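 HEK293T cells stably expressing ER beta LBD (aa 310-547) homodimer fragment-complementation reporter, dosed 24 h. Cells formaldehyde-fixed, Draq5-stained; gain in nuclear (agonist) or nuclear plus cytoplasmic (antagonist) fluorescence versus DMSO read by laser scanning cytometry.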

[2] = molecular target: Estrogen receptor (Homo sapiens) (UniProt P03372); assay: OT_ERa_GFPERaERE_0480: Odyssey Thera (OT) 8-hour HeLa Transcription Induction Assay for Estrogen Receptor (AID 2283381; active = hit-call score of the fitted dose curve at least 0.9, where 1 is the maximum; inactive = score below 0.9)
In short: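 Human cervical HeLa cells were treated for 8 hours, after which ERE-driven GFP induction was measured by fluorescence microscopy; increases over DMSO baseline defined activity.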

[3] = molecular target: Estrogen receptor (Homo sapiens) (UniProt P03372); assay: OT_ERa_GFPERaERE_0120: Odyssey Thera (OT) 2-hour HeLa Transcription Induction Assay for Estrogen Receptor (AID 2283382)
In short: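 Cells (human cervical HeLa) receive compound, incubate 2 hours, then are imaged for fluorescent reporter induction. Images are quantified by high content analysis, and activity is fitted as gain of signal against DMSO.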

[4] = molecular target: Peroxisome proliferator-activated receptor gamma (Homo sapiens) (UniProt P37231); assay: OT_PPARg_PPARgSRC1_0480: Odyssey Thera (OT) 8-hour Protein-Complementation Assay for Peroxisome Proliferator-activated Receptor Gamma / SRC-1 Co-activator (AID 2283387)
In short: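 HEK293T transiently transfected with PPARg and SRC-1 fused to Venus YFP fragments, compounds 8 h at 37C. Fixed, Draq5-stained cells imaged; nuclear/cytoplasmic 488 nm fluorescence ratio over at least 350 cells per image; gain fitted versus DMSO.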

[5] = molecular target: Peroxisome proliferator-activated receptor gamma (Homo sapiens) (UniProt P37231); assay: OT_PPARg_PPARgSRC1_1440: Odyssey Thera (OT) 24-hour Protein-Complementation Assay for Peroxisome Proliferator-activated Receptor Gamma/ SRC-1 Co-activator (AID 2283388)
In short: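 HEK293T transiently transfected with PPARg/SRC-1 split-Venus YFP fusions 48 h before dosing, then treated 24 h at 37C. Fixed cells imaged; nuclear/cytoplasmic 488 nm fluorescence ratio, gain of signal versus DMSO.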

[6] = CEETOX_H295R_11DCORT: CeeTox H295R High-throughput Steroidogenesis Assay for 11-Deoxycortisol (11DCORT) (AID 2283432; active = hit-call score of the fitted dose curve at least 0.9, where 1 is the maximum; inactive = score below 0.9); details: actives raise or lower the signal
In short: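 H295R cells prestimulated 48 h with 10 uM forskolin, then exposed 48 h to chemical in 0.1% DMSO. 11-Deoxycortisol in medium quantified by HPLC-MS/MS after MTBE extraction; bidirectional fit versus DMSO. MTT viability read in same wells.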

[7] = CEETOX_H295R_OHPREG: CeeTox H295R High-throughput Steroidogenesis Assay for OH-Pregnenolone (OHPREG) (AID 2283434; active = hit-call score of the fitted dose curve at least 0.9, where 1 is the maximum; inactive = score below 0.9); details: actives raise or lower the signal
In short: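 H295R, 10 uM forskolin pre-stim 48 h; test chemical 48 h, 0.1% DMSO final. MTBE extraction, reverse-phase C18 HPLC-ESI+ MS/MS of medium. Gain/loss vs DMSO; viability by MTT in same wells.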

[8] = CEETOX_H295R_OHPROG: CeeTox H295R High-throughput Steroidogenesis Assay for OH-Progesterone (OHPROG) (AID 2283435; active = hit-call score of the fitted dose curve at least 0.9, where 1 is the maximum; inactive = score below 0.9;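 as to AC50: human adrenal H295R cells primed 48 h with 10 µM forskolin; 17alpha-hydroxyprogesterone secreted into medium measured by HPLC-MS/MS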); details: actives raise or lower the signal
In short: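 Steps: seed H295R cells and adhere overnight; stimulate with 10 uM forskolin for 48 h; replace with chemical-containing medium (0.1% DMSO) for 48 h; extract medium with MTBE; quantify 17alpha-hydroxyprogesterone by reverse-phase C18 HPLC-MS/MS against a 7-point curve.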

[9] = CEETOX_H295R_CORTIC: CeeTox H295R High-throughput Steroidogenesis Assay for Corticosterone (CORTIC) (AID 2283437; active = hit-call score of the fitted dose curve at least 0.9, where 1 is the maximum; inactive = score below 0.9;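 also: corticosterone secreted into medium quantified by mass spectrometry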;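 as to AC50: human H295R adrenal cells prestimulated with forskolin before chemical exposure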); details: actives raise or lower the signal
In short: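 48 h forskolin (10 uM) prestim, then 48 h chemical exposure, final DMSO 0.1%. Readout: corticosterone in medium by LC-MS/MS after MTBE extraction. Gain/loss fit vs DMSO; MTT viability in same wells.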

[10] = CEETOX_H295R_CORTISOL: CeeTox H295R High-throughput Steroidogenesis Assay for Cortisol (AID 2283438; active = hit-call score of the fitted dose curve at least 0.9, where 1 is the maximum; inactive = score below 0.9); details: actives raise or lower the signal
In short: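 Cortisol synthesis by H295R cells is measured 48 h after chemical dosing, following a 48 h stimulation with 10 uM forskolin. Hormone is extracted and quantified by HPLC-MS/MS, and activity is fitted bidirectionally against the DMSO control.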

[11] = CEETOX_H295R_DOC: CeeTox H295R High-throughput Steroidogenesis Assay for DOC (AID 2283439; active = hit-call score of the fitted dose curve at least 0.9, where 1 is the maximum; inactive = score below 0.9); details: actives raise or lower the signal
In short: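 Steps: seed H295R, adhere overnight; 10 uM forskolin 48 h; replace with chemical medium (0.1% DMSO) 48 h; collect medium, MTBE extraction, HPLC-MS/MS for DOC. Viability then checked by MTT; cytotoxic chemicals diluted until viability ≥70%.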

[12] = CEETOX_H295R_ESTRADIOL: CeeTox H295R High-throughput Steroidogenesis Assay for Estradiol (AID 2283440; active = hit-call score of the fitted dose curve at least 0.9, where 1 is the maximum; inactive = score below 0.9;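 also: estradiol secreted into medium quantified by LC-MS/MS after dansyl derivatisation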); details: actives raise or lower the signal
In short: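 H295R cells pre-stimulated 48 h with 10 uM forskolin, then exposed 48 h to chemical in 0.1% DMSO. Medium estradiol quantified by MTBE extraction, dansyl derivatisation and HPLC-MS/MS; bidirectional fit versus DMSO; MTT viability required >/=70%.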

[13] = CEETOX_H295R_ESTRONE: CeeTox H295R High-throughput Steroidogenesis Assay for Estrone (AID 2283441; active = hit-call score of the fitted dose curve at least 0.9, where 1 is the maximum; inactive = score below 0.9); details: actives raise or lower the signal
In short: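 Estrone secreted into medium quantified by LC-MS/MS after dansyl chloride derivatization, following 48 h chemical exposure (0.1% DMSO final) of forskolin-prestimulated (10 uM, 48 h) H295R cells; gain or loss fitted against DMSO; MTT viability in same wells.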

[14] = molecular target: Bile acid receptor (Homo sapiens) (UniProt Q96RI1); assay: OT_FXR_FXRSRC1_0480: Odyssey Thera (OT) 8-hour HEK293T Protein-Complementation Assay for Farnesoid X receptor/SRC-1 Co-activator (AID 2283383)
In short: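 PCA, HEK293T, 8 h compound exposure; FXR–SRC-1 binding reconstitutes split reporter; fluorescence intensity; positive-direction fit vs DMSO.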

[15] = molecular target: Bile acid receptor (Homo sapiens) (UniProt Q96RI1); assay: OT_FXR_FXRSRC1_1440: Odyssey Thera (OT) 24-hour HEK293T Protein-Complementation Assay for Farnesoid X receptor/SRC-1 Co-activator (AID 2283384)
In short: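 Measures ligand-driven FXR–SRC-1 co-activator recruitment in HEK293T via fragment complementation, fluorescence intensity at 24 h. DMSO served as negative control and baseline for gain-of-signal fitting.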

[16] = CEETOX_H295R_ANDR: CeeTox H295R High-throughput Steroidogenesis Assay for Androstenedione (ANDR) (AID 2283436; active = hit-call score of the fitted dose curve at least 0.9, where 1 is the maximum; inactive = score below 0.9;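 also: human H295R adrenal cells exposed for 48 h with androstenedione measured in medium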); details: actives raise or lower the signal
In short: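 48 h chemical exposure, H295R cells, DMEM/F12 + ITS+ and Nu-Serum. Medium androstenedione: MTBE extraction, C18 reverse-phase HPLC, ESI+ MS/MS. Fit bidirectional vs DMSO; MTT viability in same wells.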

Measured: AC50

Chain of Estrogen receptor (Homo sapiens) (P03372 whole entry, looked up): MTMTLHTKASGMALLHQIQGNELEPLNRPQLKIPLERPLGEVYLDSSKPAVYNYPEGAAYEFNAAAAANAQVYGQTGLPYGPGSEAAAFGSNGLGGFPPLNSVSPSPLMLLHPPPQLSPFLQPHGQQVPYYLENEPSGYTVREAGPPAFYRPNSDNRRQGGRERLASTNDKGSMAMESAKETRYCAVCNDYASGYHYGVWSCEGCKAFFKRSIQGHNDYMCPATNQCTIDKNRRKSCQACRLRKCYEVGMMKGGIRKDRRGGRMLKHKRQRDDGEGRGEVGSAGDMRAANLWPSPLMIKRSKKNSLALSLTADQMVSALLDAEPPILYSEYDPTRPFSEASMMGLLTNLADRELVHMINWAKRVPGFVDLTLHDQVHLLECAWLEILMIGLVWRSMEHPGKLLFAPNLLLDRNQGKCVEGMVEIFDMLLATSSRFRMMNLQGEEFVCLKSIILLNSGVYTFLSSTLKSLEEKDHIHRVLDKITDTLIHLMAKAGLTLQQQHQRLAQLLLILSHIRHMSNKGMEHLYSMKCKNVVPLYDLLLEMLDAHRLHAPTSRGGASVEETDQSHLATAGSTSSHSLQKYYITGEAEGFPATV
Chain of Peroxisome proliferator-activated receptor gamma (Homo sapiens) (P37231 whole entry, looked up, the tested form may be a part): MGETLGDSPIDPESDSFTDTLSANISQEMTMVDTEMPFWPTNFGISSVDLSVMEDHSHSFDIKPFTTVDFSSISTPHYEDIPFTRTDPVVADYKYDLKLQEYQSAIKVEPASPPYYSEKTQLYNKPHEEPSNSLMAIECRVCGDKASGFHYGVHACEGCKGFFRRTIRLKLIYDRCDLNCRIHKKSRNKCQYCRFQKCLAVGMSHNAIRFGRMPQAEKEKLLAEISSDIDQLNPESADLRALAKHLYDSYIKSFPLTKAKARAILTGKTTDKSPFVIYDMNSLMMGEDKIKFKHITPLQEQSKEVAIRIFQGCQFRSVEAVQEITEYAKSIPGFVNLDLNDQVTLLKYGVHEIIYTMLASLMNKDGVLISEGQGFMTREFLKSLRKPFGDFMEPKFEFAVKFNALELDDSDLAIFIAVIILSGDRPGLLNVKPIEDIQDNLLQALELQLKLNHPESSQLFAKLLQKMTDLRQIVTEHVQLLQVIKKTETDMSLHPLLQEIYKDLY
Chain of Estrogen receptor beta (Homo sapiens) (Q92731 whole entry, looked up, the tested form may be a part): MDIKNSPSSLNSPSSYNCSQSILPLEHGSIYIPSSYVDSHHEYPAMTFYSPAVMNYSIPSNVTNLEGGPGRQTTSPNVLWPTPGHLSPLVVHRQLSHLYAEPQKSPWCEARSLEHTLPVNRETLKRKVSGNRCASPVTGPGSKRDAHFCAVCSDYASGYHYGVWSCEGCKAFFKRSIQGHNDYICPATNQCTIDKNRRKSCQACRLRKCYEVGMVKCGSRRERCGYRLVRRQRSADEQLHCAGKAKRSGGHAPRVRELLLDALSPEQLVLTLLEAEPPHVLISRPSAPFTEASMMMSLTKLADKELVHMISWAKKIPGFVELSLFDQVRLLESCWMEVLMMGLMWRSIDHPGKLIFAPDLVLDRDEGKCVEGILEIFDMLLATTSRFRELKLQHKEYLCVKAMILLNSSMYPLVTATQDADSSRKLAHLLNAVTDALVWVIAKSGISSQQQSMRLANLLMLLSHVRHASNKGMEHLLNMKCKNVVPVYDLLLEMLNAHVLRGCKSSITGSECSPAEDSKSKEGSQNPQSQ
Chain of Bile acid receptor (Homo sapiens) (Q96RI1 whole entry, looked up, the tested form may be a part): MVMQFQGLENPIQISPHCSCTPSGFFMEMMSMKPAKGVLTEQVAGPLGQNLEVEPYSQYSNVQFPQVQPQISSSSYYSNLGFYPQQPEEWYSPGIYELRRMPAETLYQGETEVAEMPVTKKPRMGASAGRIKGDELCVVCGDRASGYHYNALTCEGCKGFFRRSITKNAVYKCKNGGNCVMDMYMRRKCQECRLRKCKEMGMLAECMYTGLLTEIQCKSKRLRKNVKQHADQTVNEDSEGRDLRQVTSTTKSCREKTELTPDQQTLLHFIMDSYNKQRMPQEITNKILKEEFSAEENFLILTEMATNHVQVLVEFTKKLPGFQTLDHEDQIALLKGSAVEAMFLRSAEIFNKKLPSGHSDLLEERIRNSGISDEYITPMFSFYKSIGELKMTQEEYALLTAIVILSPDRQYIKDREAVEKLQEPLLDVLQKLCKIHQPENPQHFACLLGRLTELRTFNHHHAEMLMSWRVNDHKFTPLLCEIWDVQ

O=C(C=Cc1ccccc1)OCc1ccccc1
active: [7] 50 µM | [8] 50 µM | [9] 36.2 µM
not listed: [14] | [15] | [16]
inactive: all other assays above

OC1CCCCCCCCCCC1
inactive: [2] | [3] | [4] | [5]

OC1CCCC1
inactive: [1] | [2] | [3] | [4] | [5]

O=C1CCCC1
active: [2] 48.4 µM
inactive: [1] | [3] | [4] | [5]

C=CC(=O)NC(C)(C)CS(=O)(=O)O
inactive: [1] | [2] | [3] | [4] | [5]

CC(CC=O)CCCC(C)(C)O (stereo not drawn)
inactive: [2] | [3] | [4] | [5]

CCN(CCC#N)c1ccc(N=Nc2c(Cl)cc([N+](=O)[O-])cc2Cl)cc1
inactive: [2] | [3] | [15] | [4] | [5]
active: [14] 29 µM

CO[Si](OC)(OC)c1ccccc1
inactive: [1] | [2] | [3] | [4] | [5]

COC(=O)c1c(C)cc(O)c(C)c1O
active: [1] 56.4 µM | [8] 26.3 µM
inactive: [2] | [3] | [4] | [5] | [7] | [12] | [13]

CO[Si](CCC1CCC2OC2C1)(OC)OC (stereo not drawn)
inactive: [6] | [7] | [8] | [16] | [9] | [10] | [11]
